Reference: PubChem BioAssay AID1345085 (National Center for Advancing Translational Sciences (NCATS), 2018)
Results filed as inconclusive are left out. Values without a mark were called inactive. The source made the active and inactive calls. Calls come from the whole dose curve; as a rule, active = well fitted cell-killing curve with a large enough effect; inconclusive = small, poorly fitted or top-dose-only effect, or effect the other way; inactive = no such curve, though single readings can be large or run the other way.

Tested on: SKOV3
Test: Confirmatory qHTS for gynecologic anti-cancer compounds from libraries of approved drugs and bioactive compounds; note: nearly all actives have a fitted effect of over 55% in size
Details: gynecologic cancer cell panel viability, ATPlite luminescence, 48 h; series mostly up to 57.6 µM
Method in brief: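 IC50 values derive from an ATPlite ATP-content luminescence assay following 48 h treatment at 37 C. Each compound ran as an 11-concentration, threefold series (57.5 uM to 0.977 nM); HEK 293T served as control line for selectivity index.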
% is set by controls: 0 for no effect and ±100 for the full control effect; potency is the fitted concentration of half-maximal effect.

Question: How did the Potency turn out when C[C@]12CCC(=O)C=C1[C@@H]1C[C@@H]1[C@H]1[C@@H]3[C@@H]4C[C@@H]4[C@@]4(CCC(=O)O4)[C@@]3(C)CC[C@@H]12 was run?
Answer: inactive

Question: With C=CC(=O)Nc1cccc(Oc2nc(Nc3ccc(N4CCN(C)CC4)cc3)ncc2Cl)c1 as the compound, how does the Potency read?
Answer: 1.72 µM (active)

Question: With Cc1nc(NC(=O)N2CCCC2C(N)=O)sc1-c1ccnc(C(C)(C)C(F)(F)F)c1 (configuration not stated) as the compound, how does the Potency read?
Answer: 0.685 µM (active)

Question: COc1cc2c(c(OC)c1OC)-c1ccc(OC)c(=O)cc1[C@@H](NC(C)=O)CC2 was tested. Which Potency did it give?
Answer: inactive

Question: CCCc1nn(C)c2c(=O)[nH]c(-c3cc(S(=O)(=O)N4CCN(C)CC4)ccc3OCC)nc12 was tested. Which Potency did it give?
Answer: inactive

Question: For Nc1nc(Cl)nc2c1ncn2C1OC(CO)C(O)C1F (configuration not stated), which Potency is on record?
Answer: 0.432 µM (active)

Question: O=C(c1ccc(/C=C/c2n[nH]c3ccccc23)cc1)N1CCNCC1 was tested. Which Potency did it give?
Answer: 21.7 µM (active)

Question: How did the Potency turn out when COC(C(=O)N1Cc2[nH]nc(NC(=O)c3ccc(N4CCN(C)CC4)cc3)c2C1)c1ccccc1 (configuration not stated) was run?
Answer: inactive

Question: Which Potency does the source give for COc1cc(N2CCC(N)CC2)ccc1Nc1ncc(Cl)c(-c2c[nH]c3ccccc23)n1 here?
Answer: 21.7 µM (active)

Question: Which Potency does the source give for CCn1c(-c2nonc2N)nc2c(C#CC(C)(C)O)ncc(OCC3CCCNC3)c21 (configuration not stated) here?
Answer: inactive

Question: With COc1cc(Nc2c(C#N)cnc3cc(OCCCN4CCN(C)CC4)c(OC)cc23)c(Cl)cc1Cl as the compound, how does the Potency read?
Answer: 19.3 µM (active)

Question: For O=C(O)C1(Cc2cccc(Nc3nccs3)n2)CCC(Oc2cccc(Cl)c2F)CC1 (configuration not stated), which Potency is on record?
Answer: inactive

Question: For CCCCc1oc2ccccc2c1C(=O)c1cc(I)c(OCCN(CC)CC)c(I)c1, which Potency is on record?
Answer: 70.8 µM (active)

Question: Which Potency does the source give for CCOC(=O)C1=C(C)NC2=C(C(=O)CC(C)(C)C2)C1c1ccc(-c2ccccc2)cc1 (configuration not stated) here?
Answer: inactive

Question: How did the Potency turn out when O=C(/C=C/c1cccc(S(=O)(=O)Nc2ccccc2)c1)NO was run?
Answer: 1.88 µM (active)

Question: For c1nc2nc(Nc3ccc(N4CCOCC4)cc3)nc(NC3CCCCC3)c2[nH]1, which Potency is on record?
Answer: inactive

Question: For Cc1cc(SCc2sc(-c3ccc(C(F)(F)F)cc3)nc2C)ccc1OCC(=O)O, which Potency is on record?
Answer: inactive

Question: With S=c1nc[nH]c2nc[nH]c12 as the compound, how does the Potency read?
Answer: 5.44 µM (active)

Question: Which Potency does the source give for Cc1nc(N)ncc1-c1nc(N2CCOCC2)c2sc(C(C)(C)O)cc2n1 here?
Answer: 0.432 µM (active)

Question: For CC[C@@]1(O)C(=O)OCc2c1cc1n(c2=O)Cc2cc3c(CN(C)C)c(O)ccc3nc2-1, which Potency is on record?
Answer: 0.544 µM (active)

Question: Which Potency does the source give for COc1cc(N2CCC(N(C)C)CC2)ccc1Nc1ncc(Cl)c(Nc2ccccc2P(C)(C)=O)n1 here?
Answer: 6.11 µM (active)

Question: How did the Potency turn out when COc1cc2c(Nc3ccc(NC(=O)c4ccccc4)cc3)ncnc2cc1OCCCN1CCOCC1 was run?
Answer: inactive

Question: How did the Potency turn out when CN(C)C1CCN(C(=O)c2ccc(NC(=O)Nc3nc(N4CCOCC4)nc(N4CCOCC4)n3)cc2)CC1 was run?
Answer: 0.109 µM (active)

Question: How did the Potency turn out when CC(C)C[C@H](NC(=O)[C@H](CCc1ccccc1)NC(=O)CN1CCOCC1)C(=O)N[C@@H](Cc1ccccc1)C(=O)N[C@@H](CC(C)C)C(=O)[C@@]1(C)CO1 was run?
Answer: 13.7 µM (active)

Question: For C[C@@]1(C(=O)Nc2ccc(F)nc2)CCCN1c1nc(Nc2cc(C3CC3)[nH]n2)c2cccn2n1, which Potency is on record?
Answer: 3.43 µM (active)

Question: Which Potency does the source give for CCc1c2c(nc3ccc(O)cc13)-c1cc3c(c(=O)n1C2)COC(=O)[C@]3(O)CC here?
Answer: 0.0243 µM (active)

Question: For Cc1cnc(CNC(=O)c2c(=O)c3ccc(N4CCCN(C)CC4)nc3n3c2sc2ccccc23)cn1, which activity change, negative = viability loss is on record?
Answer: 5.48% [at 10.7 µM]

Question: Which Potency does the source give for O=C(Nc1cn[nH]c1-c1nc2ccc(CN3CCOCC3)cc2[nH]1)NC1CC1 here?
Answer: 7.69 µM (active)

Question: How did the Potency turn out when Cn1cc(-c2[nH]c3cc(NC(=O)[C@H](N)C4CCCCC4)cc4c3c2C=NNC4=O)cn1 was run?
Answer: 0.968 µM (active)

Question: O=C(c1ccc(F)c(F)c1Nc1ccc(I)cc1F)N1CC(O)([C@@H]2CCCCN2)C1 was tested. Which Potency did it give?
Answer: 6.11 µM (active)

Question: Cc1ccc(C(=O)Nc2cccc(C(F)(F)F)c2)cc1-c1ccc2nc(NCCN3CCOCC3)ncc2c1 was tested. Which Potency did it give?
Answer: 12.2 µM (active)

Question: With Cc1c(C)n(Cc2ccc(-c3ccccc3C(=O)O)cc2)c2ccc(C(=O)N[C@@H](C)c3ccc([N+](=O)[O-])cc3)cc12 as the compound, how does the Potency read?
Answer: inactive
